HPGD inh = HPGD (human) dehydrogenase inhibition; Potency, µM, usual class: inhibitors; hit rate 4.3% among 150,000; purified HPGD, NADH fluorescence kinetic, PGE2 substrate; P15428
Target sequence (P15428 whole entry, looked up): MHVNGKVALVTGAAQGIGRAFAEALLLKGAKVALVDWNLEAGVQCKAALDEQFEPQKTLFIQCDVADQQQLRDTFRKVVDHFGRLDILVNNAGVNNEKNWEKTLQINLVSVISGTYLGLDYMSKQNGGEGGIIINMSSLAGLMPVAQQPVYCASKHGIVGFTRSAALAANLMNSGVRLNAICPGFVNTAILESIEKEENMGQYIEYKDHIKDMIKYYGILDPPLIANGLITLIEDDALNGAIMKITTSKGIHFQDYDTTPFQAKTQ
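20 nM HPGD preincubated 15 min at room temperature with compound in 50 mM Tris-HCl pH 8, 0.01% Tween 20. Started with 1 mM NAD+ and 30 uM prostaglandin E2; NADH fluorescence (360/450 nm) read 5 times over 30-s intervals, last minus first.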
ALDH1A1 inh = ALDH1A1 (human) enzyme inhibition; P00352; Purified ALDH1A1, NADH fluorescence, propionaldehyde substrate; AID 1030; Potency, µM (top dose mostly 75.3 µM), actives largely listed as inhibitors; hit rate 7.3% among 220,000
ALOX12 inhib = inhibitors of human 12-lipoxygenase (ALOX12); purified 12-hLO, xylenol orange hydroperoxide absorbance; Potency, µM (series often up to 57.1 µM), hits mostly inhibitors; hit rate 0.12% among 150,000; AID 1452; active = well fitted curve in the direction sought with a large enough effect; inconclusive = small, poorly fitted or top-dose-only effect, or another doubt; inactive = no such curve, though single readings can be large; an effect the other way counts as inactive or inconclusive; also: nearly all actives have a fitted effect of over 55% in size
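Hydroperoxide formation by human 12-lipoxygenase from 40 uM arachidonic acid was followed colorimetrically via ferric-xylenol orange complex, using the 573/405 nm absorbance ratio. Enzyme concentration was 150 nM, with 30 min reaction at room temperature.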
PNC assembly inh = perinucleolar compartment assembly inhibition. PC3M PTB-GFP, PNC prevalence imaging, 16 h; active compounds read low. activity change (PNC), negative = inhibition, % at 10 µM. hit rate 3.1% among 140,000;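 active = readout at or below -70, meaning at least 70% loss of cells showing the perinucleolar compartment, a nuclear body marking cancer cells; inconclusive = readout between -30 and a set limit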
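Read-out is percentage of cells bearing a perinucleolar compartment, from automated 20x imaging of fixed, Hoechst-stained PC3M PTB-GFP cells. Cells were seeded 4 h, then exposed 16 h to compound (23 nl of library stock) in duplicate plates.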
IMPase cell inh = cell-permeable inhibitors of inositol monophosphatase (IMPase); P97697; CHO-M1 cells, IP1 accumulation, HTRF TR-FRET ratio; inhibition (IP1 accumulation), % at 46.1 µM; 120,000 tested, under 10 active; active = well fitted curve in the direction sought with a large enough effect in the signal ratio, not every such curve was filed as active; inconclusive = small, poorly fitted or top-dose-only effect, or a change in a side signal; inactive = no such curve, though single readings can be large or run the other way; the % refers to the signal ratio;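 also: cells stimulated with carbachol in lithium chloride buffer; higher means more IMPase inhibition seen as more IP1 and lower FRET ratio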
Target sequence (P97697 whole entry, looked up): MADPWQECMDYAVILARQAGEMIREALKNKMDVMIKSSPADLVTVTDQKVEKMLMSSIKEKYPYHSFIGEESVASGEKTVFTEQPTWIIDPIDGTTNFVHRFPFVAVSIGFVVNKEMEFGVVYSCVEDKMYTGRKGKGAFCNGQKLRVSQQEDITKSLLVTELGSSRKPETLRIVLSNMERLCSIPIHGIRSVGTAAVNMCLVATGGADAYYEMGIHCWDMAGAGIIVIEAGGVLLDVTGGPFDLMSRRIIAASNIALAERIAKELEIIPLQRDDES
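Seeded CHO-M1 cells were dosed with compound at up to 46 uM, stimulated with carbachol for 30 min, then lysed in IP-One detection reagents. Higher IP1 lowers the TR-FRET signal.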
IMPase Li cell = cell-permeable IMPase inhibitors with lithium potentiation | hit rate 0.35% among 210,000 | AID 1457 | CHO-M1 cells, IP1 TR-FRET (IP-One), carbachol + lithium | Potency, µM (titrated, usually from 59.4 µM), most hits filed as inhibitors; active = well fitted curve in the direction sought with a large enough effect; inconclusive = small, poorly fitted or top-dose-only effect, or another doubt; inactive = no such curve, though single readings can be large; an effect the other way counts as inactive or inconclusive;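 also: IP1 builds up when IMPase is blocked and the TR-FRET signal falls; nearly all actives have a fitted effect of over 50% in size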
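Steps: plate 2000 CHO-M1 cells per well and culture 16–30 h; add compound and lithium; incubate 30 min, 37C; add d2-IP1 tracer and Eu cryptate anti-IP1 antibody in lysis buffer; read after 10 min at room temperature.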
Large screens that a line does not name were inactive. A selection: hits, their analogues and other compounds. The true share with any hit is near 11%. Unless noted, calls follow the shape of the dose curve; as a rule, active = well fitted inhibition curve with a large enough effect (not every such curve was filed as active); inconclusive = small, poorly fitted or top-dose-only effect, or another doubt; inactive = no such curve, though single readings can be large or run the other way.

CN(CCc1ccc(Cl)c(Cl)c1)C[C@@H](O)COc1ccc(NS(C)(=O)=O)cc1	none (no result: PNC assembly inh)
CCN(C(=O)Nc1ccccc1)c1ccccc1	none (no result: IMPase cell inh)
O=C(Nc1ccc(Nc2ccccc2)cc1)c1ccc(Br)o1	HPGD inh 28.2µM
C=C(C[C@]1(C(=O)OC)CC2(CC=C(C)C)C(=O)C(C(=O)CC(C)C)=C(O)C(CC=C(C)C)(C1)C2=O)C(=O)OC (stereo partly specified)	none (no result: ALOX12 inhib, PNC assembly inh, IMPase cell inh)
O=C(O)CSc1ncnc2c1oc1ccccc12	none (no result: HPGD inh, IMPase Li cell)
CC(C)C[C@@H](CC(=O)N[C@@H](CCC(=O)O)CC(=O)O)NC(=O)[C@@H]1CCCC[C@H]1NC(=O)C[C@H](CCCN)NC(=O)C[C@H](Cc1ccccc1)NC(=O)[C@@H]1CCCC[C@H]1N	none (no result: PNC assembly inh, IMPase cell inh)
CC1(C)CC(=O)C(Sc2ccccc2)=C(O)C1	ALDH1A1 inh 20µM (no result: HPGD inh, ALOX12 inhib, PNC assembly inh, IMPase cell inh, IMPase Li cell)
O=C(c1ccc2nc(-c3ccco3)c(-c3ccco3)nc2c1)N1CCN(c2ccccc2)CC1	HPGD inh inconclusive, ALDH1A1 inh 8.9µM
C/C(=N\NC(=O)c1ccc(Br)cc1)c1ccccc1	none
COc1ccc(C(=O)CSc2nc(N)nc(SC)c2C#N)cc1	ALDH1A1 inh inconclusive, IMPase Li cell 6.31µM
COc1ccc(NC(=O)Cc2ccc(C)c(C)c2)cc1Cl	ALDH1A1 inh inconclusive (no result: HPGD inh, ALOX12 inhib, PNC assembly inh, IMPase cell inh)
O=[N+]([O-])c1cccc(C(F)(F)F)c1	none (no result: PNC assembly inh, IMPase cell inh)
CCOc1ccc(N2CSC3=C(C#N)C(c4ccco4)CC(=O)N3C2)cc1 (stereo unspecified)	HPGD inh 10µM, ALDH1A1 inh 4.5µM, ALOX12 inhib inconclusive, IMPase Li cell inconclusive
c1ccc(N2CCN(C3CCSC3)CC2)cc1 (stereo unspecified)	ALDH1A1 inh 17.8µM
O=[N+]([O-])c1cc(/C=N\Nc2nc(-c3ccccc3)cs2)ccc1O	ALDH1A1 inh 11µM (no result: HPGD inh, ALOX12 inhib, PNC assembly inh, IMPase cell inh)
CC1=NN(c2ccccc2)C(=O)/C1=C\c1cn(CCC#N)nc1-c1ccc(Cl)cc1	none (no result: IMPase cell inh)
O=C(COC(=O)C1(c2ccc(F)cc2)CCCC1)N1CCN(C(=O)c2ccco2)CC1	ALDH1A1 inh 20µM, PNC assembly inh inconclusive
COc1ccc(-n2nnnc2Sc2ccc(S(=O)(=O)N3CCOCC3)cn2)cc1	HPGD inh 7.1µM, ALDH1A1 inh 2.8µM
COc1ccc(-n2nc3c(c2NC(=O)c2ccc(S(=O)(=O)N4CCOCC4)cc2)CS(=O)C3)cc1 (stereo unspecified)	ALDH1A1 inh 2.5µM (no result: HPGD inh, ALOX12 inhib, PNC assembly inh, IMPase cell inh)
Cc1c(NC(=O)c2ccc(COc3ccc4ccccc4c3)o2)c(=O)n(-c2ccccc2)n1C	HPGD inh 35µM, ALDH1A1 inh inconclusive
Cc1cccc(NC(=O)c2ccc(COc3ccc4ccccc4c3)o2)n1	none (no result: HPGD inh, ALOX12 inhib, PNC assembly inh, IMPase cell inh)
O=C(c1cc(-c2ccccc2O)on1)N1CCc2ccccc2C1	HPGD inh inconclusive, ALDH1A1 inh inconclusive, PNC assembly inh inconclusive
Cc1cccc(NS(=O)(=O)c2ccc(C)c(C(=O)OCC(=O)Nc3cc(C)on3)c2)c1	ALDH1A1 inh inconclusive, PNC assembly inh -100
COc1ccc(-c2csc3nc(-c4cccnc4)nc(Cl)c23)cc1OC	HPGD inh inconclusive, ALDH1A1 inh inconclusive, PNC assembly inh inconclusive (no result: IMPase cell inh)
O=C(Oc1ccccc1C(=O)Nc1ccccc1)c1ccc(Br)c([N+](=O)[O-])c1	ALDH1A1 inh 14µM (no result: IMPase cell inh)
O=C(N/N=C/c1ccc(O)cc1O)c1cc(-c2ccccc2)n[nH]1	ALDH1A1 inh inconclusive (no result: PNC assembly inh, IMPase cell inh, IMPase Li cell)
COc1ccc(-n2c(-c3ccc(Br)cc3)c[n+]3c2CCc2ccccc2-3)cc1	PNC assembly inh -134.0 (no result: IMPase cell inh)
Cc1ccc2oc(-c3cc(NC(=O)Cc4ccccc4)ccc3Cl)nc2c1	none (no result: HPGD inh, ALDH1A1 inh, ALOX12 inhib, PNC assembly inh, IMPase Li cell)
COc1ccc(CNc2cc(-c3cccnc3)ncn2)c(OC)c1	none (no result: HPGD inh, ALOX12 inhib, PNC assembly inh, IMPase cell inh)
CC(C)(C)C1CCC2(CC1)SCC(=O)N2c1ccccc1 (stereo unspecified)	ALDH1A1 inh inconclusive, PNC assembly inh inconclusive
COC(=O)[C@H](Cc1ccccc1)NC(=O)[C@H]1C[C@@H]1[C@H](NC(=O)OCc1ccccc1)c1ccccc1	none (no result: PNC assembly inh, IMPase cell inh)
CCN(CC)CCNS(=O)(=O)c1ccc(Cl)cc1	PNC assembly inh inconclusive
COc1ccc(N(C(=O)c2cccnc2)S(=O)(=O)c2cccc([N+](=O)[O-])c2)cc1	none (no result: HPGD inh, ALOX12 inhib, PNC assembly inh, IMPase cell inh)
Cc1ccc(C2CC(=O)N3CN(c4ccc(Br)cc4)CSC3=C2C#N)o1 (stereo unspecified)	HPGD inh inconclusive, ALDH1A1 inh inconclusive, ALOX12 inhib inconclusive, IMPase Li cell inconclusive
CCCn1c(SCCc2ccccc2)nc2c1c(=O)[nH]c(=O)n2C	ALDH1A1 inh inconclusive
CCN(CC)S(=O)(=O)c1ccc2oc(C(=O)NCC3COc4ccccc4O3)c(C)c2c1 (stereo unspecified)	ALDH1A1 inh 14µM
Cc1ccc(-c2nc3cc(Cl)ccc3o2)cc1	HPGD inh inconclusive, ALDH1A1 inh inconclusive, PNC assembly inh inconclusive
c1ccc2c(Cn3nnc4ccccc43)cccc2c1	HPGD inh 28µM, ALDH1A1 inh inconclusive
COc1ccc(Cc2nnc(SCC(=O)N3CCCC(C)C3)o2)cc1 (stereo unspecified)	ALDH1A1 inh 0.89µM (no result: HPGD inh, ALOX12 inhib, PNC assembly inh, IMPase cell inh)
O=C(NCCc1c[nH]c2ccccc12)C1CCN(c2nnc(N3CCCC3=O)s2)CC1	ALDH1A1 inh 0.32µM
CN(C)C(=O)N1CCCC(C(=O)NCc2ccccc2)C1 (stereo unspecified)	PNC assembly inh -91

Screening data: PubChem BioAssay, National Center for Advancing Translational Sciences (NCATS)
